A short description of assay [1]: qHTS assay to identify aromatase inhibitors - cell viability counter screen (AID 743084).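 Also: cells stimulated with testosterone during compound exposure; nearly all actives have a fitted effect of over 55% in size.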 Also: potency is read from the fitted curve at half-maximal effect. A general note: qHTS replaces the single test concentration by a dilution series.
Assay [2] concerns the target Aryl hydrocarbon receptor (Homo sapiens) (UniProt P35869). Put plainly: qHTS assay to identify small molecule that activate the aryl hydrocarbon receptor (AhR) signaling pathway (AID 743085). Also: nearly all actives have a fitted effect of over 15% in size. Also: potency is read from the fitted curve at half-maximal effect.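 As to activation: HG2L7.5c1 human HepG2 liver cells with stably integrated DRE-driven firefly reporter; series mostly up to about 70 µM.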 In a few lines:
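Compounds were tested in HepG2 hepatocellular carcinoma cells harbouring a stably integrated luciferase gene under control of 20 DREs. Increased reporter signal after 24 h treatment at 37C was taken as AhR activation.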

The target of assay [3] is Peroxisome proliferator-activated receptor gamma (Homo sapiens) (UniProt P37231). Put plainly: qHTS assay to identify small molecule agonists of the peroxisome proliferator-activated receptor gamma (PPARg) signaling pathway (AID 743094; active = well fitted activation curve with a large enough effect in the signal ratio in the repeat runs, not every such curve was filed as active; the % refers to the signal ratio). In outline:
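Cell-based bla reporter, HEK293H background, PPARg-driven UAS. Pre-incubation 5 h, 37C, 5% CO2. Compound 17 h, 37C. Substrate 1 h RT; fluorescence.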

Assay [4] shares this target. Put plainly: qHTS assay to identify small molecule antagonists of the peroxisome proliferator-activated receptor gamma (PPARg) signaling pathway (AID 743191; calls by dose curve; also: nearly all actives have a fitted effect of over 30% in size; also: potency is read from the fitted curve at half-maximal effect). In outline:
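GeneBLAzer PPARg UAS-bla HEK293H cells carrying a UAS-driven beta-lactamase reporter were plated at 3000 cells/well, preincubated 5 h at 37C, then given compound for 17 h at 37C; LiveBLAzer B/G FRET substrate was read after 1 h at room temperature.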

Assay [5] can be described thus: qHTS assay for small molecule agonists of the antioxidant response element (ARE) signaling pathway (AID 743202; active = well fitted activation curve with a large enough effect in the signal ratio in the repeat runs, not every such curve was filed as active; the % refers to the signal ratio; also: potency is read from the fitted curve at half-maximal effect). In a few lines: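 Following a 16 h, 37 C exposure of reporter HepG2 cells (ARE-driven beta-lactamase, 2,000 cells/well) to compounds, FRET substrate was applied for 2 h at room temperature and fluorescence intensity recorded.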
The nature of assay [6]: qHTS assay for small molecule agonists of the antioxidant response element (ARE) signaling pathway - cell viability counter screen (AID 743203; calls by dose curve; also: nearly all actives have a fitted effect of over 55% in size; also: potency is read from the fitted curve at half-maximal effect). In outline: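 Measured in the same wells as the beta-lactamase ARE reporter, this read-out is CellTiter-Glo luminescence from HepG2 ARE-bla cells given compounds for 16 hrs.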
Assay [7] is described as follows: qHTS assay for small molecule activators of the heat shock response signaling pathway - cell viability counter screen (AID 743209). Also: nearly all actives have a fitted effect of over 50% in size. In a few lines: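 Same-well multiplex: after 2.5 h room-temperature incubation with LiveBLAzer B/G substrate and fluorescence reading, CellTiter-Glo reagent was added to HSE-bla HeLa cells that had received compound for 5 h at 37 C; luminescence read after 30 min.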

Assay [8] can be described thus: qHTS assay for small molecule activators of the heat shock response signaling pathway (AID 743210; active = well fitted activation curve with a large enough effect in the signal ratio in the repeat runs, with a control signal flat, not every such curve was filed as active; the % refers to the signal ratio; also: potency is read from the fitted curve at half-maximal effect; as to activation: series mostly up to about 63 µM). In outline:
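Heat shock element–beta-lactamase HeLa reporter cells; qHTS with compounds for 5 h at 37 C; detection by FRET substrate fluorescence after 2.5 h at RT.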

Assay [9] is described as follows: qHTS assay to identify small molecule that activate the aryl hydrocarbon receptor (AhR) signaling pathway - cell viability counter screen (AID 743086). Also: nearly all actives have a fitted effect of over 45% in size. Also: potency is read from the fitted curve at half-maximal effect. In a few lines:
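HepG2-AhR-luc (HG2L7.5c1) cells, 4000/well, were preincubated 5 h at 37C, exposed to compound in qHTS format for 24 hr at 37C, then given CellTiter-Fluor for 30 min; viability was read as fluorescence in the reporter wells.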

Assay [10] in a line: qHTS assay to identify small molecule antagonists of the peroxisome proliferator-activated receptor gamma (PPARg) signaling pathway - cell viability counter screen (AID 743194). Also: nearly all actives have a fitted effect of over 55% in size. Also: potency is read from the fitted curve at half-maximal effect. In a few lines: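 PPARg-UAS-bla HEK293H cells were plated, rested 5 h at 37 C, then treated with compounds plus rosiglitazone (50 nM final) for 17 h at 37 C; viability was then read by CellTiter-Glo luminescence after 30 min at room temperature.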

Inconclusive results are not listed. Calls of active or inactive are those of the source. Unless noted, calls follow the shape of the dose curve; as a rule, active = well fitted curve in the direction sought with a large enough effect in the repeat runs; inconclusive = weak or mixed curves; inactive = no such curve, though single readings can be large; an effect the other way counts as inactive or inconclusive.

Sequence of Aryl hydrocarbon receptor (Homo sapiens) (P35869 whole entry, looked up): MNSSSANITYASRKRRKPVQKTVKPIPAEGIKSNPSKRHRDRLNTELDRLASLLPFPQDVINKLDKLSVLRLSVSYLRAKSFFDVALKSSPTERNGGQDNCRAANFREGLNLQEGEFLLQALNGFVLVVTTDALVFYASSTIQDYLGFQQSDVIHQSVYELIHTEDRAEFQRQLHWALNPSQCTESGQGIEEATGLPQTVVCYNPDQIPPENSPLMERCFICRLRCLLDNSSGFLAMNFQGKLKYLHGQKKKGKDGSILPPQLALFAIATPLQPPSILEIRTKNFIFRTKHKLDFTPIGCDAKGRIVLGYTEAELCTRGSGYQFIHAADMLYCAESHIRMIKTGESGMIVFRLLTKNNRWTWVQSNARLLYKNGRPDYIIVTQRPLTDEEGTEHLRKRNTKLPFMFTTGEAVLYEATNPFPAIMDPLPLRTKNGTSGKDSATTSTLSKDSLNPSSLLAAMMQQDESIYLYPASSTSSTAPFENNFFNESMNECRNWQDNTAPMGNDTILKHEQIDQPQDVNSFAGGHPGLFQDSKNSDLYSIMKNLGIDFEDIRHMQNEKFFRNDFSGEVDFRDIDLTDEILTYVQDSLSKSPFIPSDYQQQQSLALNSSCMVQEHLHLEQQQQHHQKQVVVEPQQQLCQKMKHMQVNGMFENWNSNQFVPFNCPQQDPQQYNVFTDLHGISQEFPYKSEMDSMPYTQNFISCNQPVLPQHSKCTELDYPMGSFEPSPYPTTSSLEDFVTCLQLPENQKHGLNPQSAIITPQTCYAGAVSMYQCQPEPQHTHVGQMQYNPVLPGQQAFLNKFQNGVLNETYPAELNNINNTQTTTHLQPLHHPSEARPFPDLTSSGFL
Sequence of Peroxisome proliferator-activated receptor gamma (Homo sapiens) (P37231 whole entry, looked up): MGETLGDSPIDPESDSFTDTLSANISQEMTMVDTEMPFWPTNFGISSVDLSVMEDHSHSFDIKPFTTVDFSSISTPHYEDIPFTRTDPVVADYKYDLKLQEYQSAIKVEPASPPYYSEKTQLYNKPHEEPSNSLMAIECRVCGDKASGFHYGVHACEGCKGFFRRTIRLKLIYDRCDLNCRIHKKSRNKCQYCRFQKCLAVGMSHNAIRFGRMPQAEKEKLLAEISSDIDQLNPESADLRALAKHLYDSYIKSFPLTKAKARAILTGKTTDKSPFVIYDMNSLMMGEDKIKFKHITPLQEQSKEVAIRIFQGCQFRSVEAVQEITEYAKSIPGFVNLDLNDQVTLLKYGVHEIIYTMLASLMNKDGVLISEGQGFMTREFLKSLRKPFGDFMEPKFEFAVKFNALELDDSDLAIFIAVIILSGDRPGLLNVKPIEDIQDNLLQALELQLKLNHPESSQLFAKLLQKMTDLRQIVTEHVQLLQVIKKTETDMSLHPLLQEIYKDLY

Take `CCCOC(=O)c1ccc(C(=O)OCCC)nc1`: the Potency result in assay [1], in [2], in [3], in assay [4], in assay [5] and in assay [6] was “inactive” in each case. Further, the Potency entry in assay [7] and in assay [8] was “inactive” in each case.

For the compound `O=C(Nc1ccc([N+](=O)[O-])cc1)Nc1ccc([N+](=O)[O-])cc1`, the Potency result in [1], in [9], in assay [3], in [4] and in [8] was “inactive” each time. For the same compound, the Potency in assay [10] was 1.33 µM (active); in [5] it was 2.66 µM (active).

As to `CC(C)(O)c1ccccc1CC[C@@H](SCC1(CC(=O)O)CC1)c1cccc(/C=C/c2ccc3ccc(Cl)cc3n2)c1`, the Potency entry in assay [1], in [3], in [6], in assay [7] and in assay [8] was “inactive” throughout. In addition, the Potency in assay [2] is 23.7 µM (active).

In the case of `Nc1ccc(S(=O)(=O)O)c(N)c1`, the Potency entry in assay [1], in assay [9], in assay [3], in [4], in assay [10] and in assay [5] was “inactive” each time. For the same compound, the Potency entry in assay [6], in assay [7] and in assay [8] was “inactive” throughout.

For `CC(CCc1ccc2c(c1)OCO2)NN` (configuration not stated), the Potency result in assay [1], in assay [9], in assay [3], in assay [4], in [10] and in [6] was “inactive” in each case. Also, the Potency result in assay [7] and in assay [8] was “inactive” throughout.

In the case of `Cc1c(C(=O)NN2CCCCC2)nn(-c2ccc(Cl)cc2Cl)c1-c1ccc(Cl)cc1`, the Potency entry in [1] and in [2] was “inactive” each time. Moreover, the Potency in [6] is 23.7 µM (active).

Consider `Cc1cc(S(=O)(=O)O)ccc1N=Nc1c(O)ccc2ccccc12`, for which the Potency is 27.3 µM (active) in assay [1] and 24.3 µM (active) in assay [9]. For the same compound, the Potency result in assay [3], in assay [4], in [10], in [5], in assay [7] and in assay [8] was “inactive” throughout.

`Oc1cc(O)c(Cl)cc1Cl`: the Potency entry in assay [1], in assay [9], in [3], in assay [4], in [10] and in assay [6] was “inactive” throughout. The Potency entry in assay [7] was “inactive”. Further, the Potency in assay [8] is 50.2 µM (active).

In the case of `CC(C)OCC1CO1` (configuration not stated), the Potency entry in [1], in assay [9], in [3], in assay [4], in assay [10] and in assay [5] was “inactive” throughout. Besides, the Potency result in assay [6] and in assay [7] was “inactive” each time.

Take `Cc1ccnc2ccccc12`: the Potency entry in assay [1], in assay [9], in assay [3], in [4], in assay [10] and in assay [5] was “inactive” each time. In addition, the Potency result in assay [6] is “inactive”.

Regarding `Cc1ccc(/C=N/n2c(-c3ccccc3)csc2=S)cc1`, the Potency entry in [1], in [10] and in assay [6] was “inactive” in each case. Moreover, the Potency in assay [2] was 10.6 µM (active); in [4], 13.3 µM (active).

For the compound `CCC(Cc1ccccc1)(C(=O)c1ccc(N2CCOCC2)cc1)N(C)C` (configuration not stated), the Potency entry in assay [1], in assay [2], in [3], in assay [10], in assay [6] and in assay [7] was “inactive” each time.

For `ON(Cc1ccccc1)Cc1ccccc1`, the Potency entry in [1], in [9], in assay [3], in assay [4], in assay [10] and in [5] was “inactive” throughout. Also, the Potency entry in assay [6] and in assay [7] was “inactive” each time.

As for `C[Si](NC1CCCCC1)(NC1CCCCC1)NC1CCCCC1`, the Potency result in assay [1], in [9], in [3], in [4], in assay [10] and in assay [6] was “inactive” each time. Also, the Potency entry in assay [7] and in [8] was “inactive” each time.

On to `CCCCCCCCCCCCCCCCBr`, for which the Potency result in assay [1], in assay [2], in assay [3], in assay [4], in assay [5] and in assay [8] was “inactive” throughout.

For the compound `C=CC(C)(O)CCCC(C)CCCC(C)CCCC(C)C` (configuration not stated), the Potency entry in [1], in [2], in assay [3], in assay [10], in assay [5] and in [6] was “inactive” in each case. In addition, the Potency result in assay [8] is “inactive”.

Regarding `CCCOc1ccc(S(=O)(=O)N2CCN(CC)CC2)cc1-c1nc2c(CC)n(Cc3ccccn3)nc2c(=O)[nH]1`, the Potency entry in assay [1], in assay [2], in [10], in assay [6], in [7] and in [8] was “inactive” in each case.

Consider `CC1(C)C(=O)N(Br)C(=O)N1Cl`, for which the Potency result in [1], in assay [2], in assay [4], in assay [10] and in assay [6] was “inactive” each time.

Turning to `c1cnc2c(n1)CCCC2`, the Potency result in [1], in [9], in [3], in assay [4], in [10] and in [5] was “inactive” each time. In addition, the Potency result in assay [6] and in [7] was “inactive” in each case.

On to `CNC(=S)NC`, for which the Potency result in assay [1], in assay [2], in assay [4], in assay [10], in [6] and in assay [7] was “inactive” in each case. The Potency result in assay [8] was “inactive”.

With `CC1=NN(c2ccc(C(=O)O)cc2)C(=O)C1`, the Potency result in assay [1], in [9], in [3], in assay [4], in assay [10] and in [5] was “inactive” throughout. In addition, the Potency entry in [6] and in [7] was “inactive” each time.

Take `Fc1c(F)c(F)c(Br)c(F)c1F`: the Potency result in [1], in [9], in assay [3], in assay [4], in [10] and in [7] was “inactive” throughout. For the same compound, the Potency entry in assay [8] is “inactive”.

On to `CCC(=O)OC/C=C/c1ccccc1`, for which the Potency result in assay [1], in [9], in assay [3], in assay [4], in [10] and in assay [6] was “inactive” in each case. Further, in [7], the Potency entry is “inactive”.

In the case of `CCCCCC=CCC=CCCCCCCCC(=O)OCC`, the Potency result in [1], in assay [9], in assay [3], in assay [10] and in [6] was “inactive” throughout. Also, the Potency in assay [4] is 29.8 µM (active).

In the case of `CCCCOC(=O)CCS`, the Potency entry in assay [1], in assay [2], in assay [3], in [10], in assay [5] and in assay [6] was “inactive” throughout. In assay [7], the Potency entry is “inactive”.

As to `CC(=O)[C@H]1CC[C@H]2[C@@H]3C[C@H](C)C4=CC(=O)CC[C@]4(C)[C@H]3[C@@H](O)C[C@]12C`, the Potency entry in assay [1], in [9], in assay [3], in assay [4], in assay [10] and in assay [5] was “inactive” in each case. Besides, the Potency result in assay [6], in [7] and in assay [8] was “inactive” in each case.

For the origin of these results see PubChem BioAssay (Tox21).
